Reference: PubChem BioAssay (EPA / NIEHS)
The source made the active and inactive calls. Rule for the calls: active = hit-call score of the fitted dose curve at least 0.9, where 1 is the maximum; inactive = score below 0.9.

Key:
Conditions in all cases: mRNA level, 48 h; actives raise or lower the signal
[1] = read-out: JUN Transcription Factor, JUN (gene 3725); test: LTEA_HepaRG_JUN: Life Technologies and Expression Analysis (LTEA) Assay for JUN Transcription Factor using HepaRG (AID 2283513)
In short: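 Human HepaRG liver cells receive test chemicals in 0.5% DMSO for 48 h across an eight-point range topping at 100 uM. Expression changes in JUN are scored in both directions against the DMSO vehicle.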

[2] = read-out: Lipase C (LIPC), LIPC (gene 3990); test: LTEA_HepaRG_LIPC: Life Technologies and Expression Analysis (LTEA) Assay for Lipase C (LIPC) using HepaRG (AID 2283514)
In short: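 HepaRG cells, 48 h after plating, treated in duplicate for 48 h in serum-free induction medium over 8 half-log concentrations from 100 uM, 0.5% DMSO. LIPC mRNA by TaqMan qRT-PCR normalized to ACTB/GAPDH/POLR2A; bidirectional fit versus DMSO.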

[3] = read-out: Lipoprotein lipase (LPL), LPL (gene 4023); test: LTEA_HepaRG_LPL: Life Technologies and Expression Analysis (LTEA) Assay for Lipoprotein lipase (LPL) using HepaRG (AID 2283515)
In short: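 Differentiated HepaRG cells, plated 48 h, then exposed 48 h in serum-free induction medium to 8 concentrations (top 100 uM, half-log steps) in 0.5% DMSO, duplicate. LPL mRNA measured by qRT-PCR, normalized to ACTB, GAPDH and POLR2A.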

[4] = read-out: MicroRNA 122 (MIR122), gene 406906; test: LTEA_HepaRG_MIR122: Life Technologies and Expression Analysis (LTEA) Assay for MicroRNA 122 (MIR122) using HepaRG (AID 2283516); note: the transcript read is the microRNA miR-122
In short: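 HepaRG, 48 h exposure, 8-pt half-log from 100 uM, 0.5% DMSO; TaqMan qRT-PCR; bidirectional fit vs DMSO.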

[5] = read-out: matrix metalloproteinase-10 (MMP10), MMP10 (gene 4319); test: LTEA_HepaRG_MMP10: Life Technologies and Expression Analysis (LTEA) Assay for matrix metalloproteinase-10 (MMP10) using HepaRG (AID 2283517)
In short: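 Differentiated HepaRG cells in serum-free induction medium exposed 48 h in duplicate to 8-point half-log series up to 100 uM in 0.5% DMSO. mRNA quantified by qRT-PCR, normalised to ACTB, GAPDH, POLR2A; bidirectional fit versus DMSO.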

MYC, MYC (gene 4609) = test: LTEA_HepaRG_MYC: Life Technologies and Expression Analysis (LTEA) Assay for MYC using HepaRG (AID 2283518)
In short: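 HepaRG, ~100,000 cells/well, collagen I; 48 h plating; serum-free induction medium; 48 h dosing, duplicate, 100 uM top, half-log, 0.5% DMSO; total RNA → qRT-PCR MYC; gain/loss fit vs DMSO.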

[6] = read-out: matrix metalloproteinase-3 (MMP3), MMP3 (gene 4314); test: LTEA_HepaRG_MMP3: Life Technologies and Expression Analysis (LTEA) Assay for matrix metalloproteinase-3 (MMP3) using HepaRG (AID 2283519)
In short: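 HepaRG cells (~100,000/well) in serum-free induction medium were dosed in duplicate for 48 h with an 8-point half-log series from 100 uM, 0.5% DMSO. MMP3 mRNA was quantified by Fluidigm TaqMan qRT-PCR, normalized to three housekeeping genes.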

[7] = read-out: Paternally Expressed 10 (PEG10), PEG10 (gene 23089); test: LTEA_HepaRG_PEG10: Life Technologies and Expression Analysis (LTEA) Assay for Paternally Expressed 10 (PEG10) using HepaRG (AID 2283520)
In short: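 Chemicals tested on HepaRG cells for 48 h, highest concentration 100 uM. PEG10 expression assessed by qRT-PCR relative to DMSO control.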

[8] = read-out: Nuclear factor NF-kappa-B p105 subunit (Homo sapiens) (UniProt P19838); test: LTEA_HepaRG_NFKB1: Life Technologies and Expression Analysis (LTEA) Assay for Nuclear Factor Kappa B Subunit 1 (NFKB1) using HepaRG (AID 2283521);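 note: TaqMan qRT-PCR transcript normalised to ACTB GAPDH and POLR2A housekeeping genes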
In short: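 Differentiated human HepaRG cells in serum-free induction medium with 0.5% DMSO were exposed for 48 h to eight half-log concentrations, top 100 uM, in duplicate. NFKB1 mRNA measured by Fluidigm TaqMan qRT-PCR, normalised to ACTB, GAPDH and POLR2A; bidirectional fit versus DMSO.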

[9] = read-out: Protein phosphatase 2A (PPP2R4), PTPA (gene 5524); test: LTEA_HepaRG_PPP2R4: Life Technologies and Expression Analysis (LTEA) Assay for Protein phosphatase 2A (PPP2R4) using HepaRG (AID 2283522)
In short: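 Gene-expression endpoint in HepaRG hepatic cells: 48 h treatment across eight half-log concentrations up to 100 uM in 0.5% DMSO. PPP2R4 mRNA by qRT-PCR, normalized to three endogenous control genes.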

[10] = read-out: Phosphatase and tensin (PTEN), PTEN (gene 5728); test: LTEA_HepaRG_PTEN: Life Technologies and Expression Analysis (LTEA) Assay for Phosphatase and tensin (PTEN) using HepaRG (AID 2283523)
In short: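 HepaRG cells, 48 h after plating, exposed in duplicate for 48 h in serum-free induction medium to 8 half-log concentrations up to 100 uM (0.5% DMSO). PTEN mRNA by qRT-PCR, normalized to ACTB, GAPDH, POLR2A; bidirectional fit versus DMSO.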

[11] = read-out: solute carrier (SLC22A1), SLC22A1 (gene 6580); test: LTEA_HepaRG_SLC22A1: Life Technologies and Expression Analysis (LTEA) Assay for solute carrier (SLC22A1) using HepaRG (AID 2283524)
In short: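 Differentiated human HepaRG cells in serum-free induction medium, exposed 48 h in duplicate to 8-point half-log series from 100 µM top in 0.5% DMSO. SLC22A1 mRNA by TaqMan qRT-PCR normalized to ACTB, GAPDH, POLR2A; bidirectional fit versus DMSO.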

[12] = read-out: Pyruvate Dehydrogenase Kinase 4 (PDK4), PDK4 (gene 5166); test: LTEA_HepaRG_PDK4: Life Technologies and Expression Analysis (LTEA) Assay for Pyruvate Dehydrogenase Kinase 4 (PDK4) using HepaRG (AID 2283525)
In short: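 HepaRG cells plated 48 h, then switched to serum-free induction medium and exposed in duplicate for 48 h to 8 half-log concentrations from 100 uM in 0.5% DMSO. PDK4 mRNA measured by qRT-PCR, normalized to ACTB, GAPDH and POLR2A; bidirectional fit versus DMSO.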

[13] = read-out: NAD(P)H dehydrogenase [quinone] 1 (NQO1), NQO1 (gene 1728); test: LTEA_HepaRG_NQO1: Life Technologies and Expression Analysis (LTEA) Assay for NAD(P)H dehydrogenase [quinone] 1 (NQO1) using HepaRG (AID 2283526)
In short: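 Human HepaRG hepatic cells received chemicals for 48 h in serum-free induction medium with 0.5% DMSO, up to 100 uM. Expression was assessed by TaqMan qRT-PCR against housekeeping controls and fitted bidirectionally against DMSO.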

[14] = read-out: Nuclear factor erythroid 2-related factor 2 (Homo sapiens) (UniProt Q16236); test: LTEA_HepaRG_NFE2L2: Life Technologies and Expression Analysis (LTEA) Assay for Nuclear factor erythroid 2-related factor 2 (NFE2L2) Transcription Factor using HepaRG (AID 2283527);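 note: TaqMan qRT-PCR transcript level normalised to ACTB GAPDH and POLR2A housekeeping genes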
In short: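 Differentiated human HepaRG cells, serum-free induction medium, exposed 48 h in duplicate to eight half-log concentrations up to 100 uM in 0.5% DMSO. NFE2L2 mRNA by Fluidigm TaqMan qRT-PCR, normalised to ACTB, GAPDH, POLR2A; bidirectional change versus DMSO.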

[15] = read-out: succinate dehydrogenase complex iron sulfur subunit B (SDHB), SDHB (gene 6390); test: LTEA_HepaRG_SDHB: Life Technologies and Expression Analysis (LTEA) Assay for succinate dehydrogenase complex iron sulfur subunit B (SDHB) using HepaRG (AID 2283528)
In short: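 HepaRG cells (~100,000/well, plated 48 h) exposed in duplicate for 48 h in serum-free induction medium to 8-point half-log series from 100 uM in 0.5% DMSO; mRNA by qRT-PCR normalised to ACTB, GAPDH, POLR2A; bidirectional fit versus DMSO.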

[16] = read-out: Signal transducer and activator of transcription 3 (Homo sapiens) (UniProt P40763); test: LTEA_HepaRG_STAT3: Life Technologies and Expression Analysis (LTEA) Assay for Signal transducer and activator of transcription (STAT3) using HepaRG (AID 2283529)
In short: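 Differentiated HepaRG cells, serum-free induction medium, dosed 48 h in duplicate, 8 half-log concentrations from 100 uM in 0.5% DMSO. STAT3 mRNA by qRT-PCR, normalised to ACTB, GAPDH, POLR2A; bidirectional fit versus DMSO.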

[17] = read-out: solute carrier (SLCO1B1), SLCO1B1 (gene 10599); test: LTEA_HepaRG_SLCO1B1: Life Technologies and Expression Analysis (LTEA) Assay for solute carrier (SLCO1B1) using HepaRG (AID 2283530)
In short: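 HepaRG, serum-free induction medium, 48 h dosing, 8-pt half-log from 100 uM, 0.5% DMSO vehicle, duplicates. Readout: SLCO1B1 mRNA, qRT-PCR, ACTB/GAPDH/POLR2A normalization; up or down fit vs DMSO.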

Measured: outcome

Sequence of Nuclear factor erythroid 2-related factor 2 (Homo sapiens) (Q16236 whole entry, looked up): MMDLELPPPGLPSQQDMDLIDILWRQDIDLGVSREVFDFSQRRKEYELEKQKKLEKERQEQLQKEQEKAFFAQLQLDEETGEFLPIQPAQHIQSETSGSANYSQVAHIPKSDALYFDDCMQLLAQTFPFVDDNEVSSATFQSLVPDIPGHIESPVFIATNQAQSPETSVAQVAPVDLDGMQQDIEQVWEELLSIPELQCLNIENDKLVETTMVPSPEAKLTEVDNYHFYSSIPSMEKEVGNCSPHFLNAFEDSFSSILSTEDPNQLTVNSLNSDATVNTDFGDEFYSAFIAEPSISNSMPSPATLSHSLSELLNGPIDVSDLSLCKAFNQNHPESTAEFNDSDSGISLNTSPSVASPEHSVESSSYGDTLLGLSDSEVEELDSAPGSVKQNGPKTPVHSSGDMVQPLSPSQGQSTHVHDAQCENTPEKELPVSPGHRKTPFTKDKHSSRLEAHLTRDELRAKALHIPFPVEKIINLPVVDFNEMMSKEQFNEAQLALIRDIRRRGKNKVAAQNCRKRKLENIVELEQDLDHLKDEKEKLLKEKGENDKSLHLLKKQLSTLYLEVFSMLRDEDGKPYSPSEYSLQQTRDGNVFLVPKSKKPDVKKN
Sequence of Signal transducer and activator of transcription 3 (Homo sapiens) (P40763 whole entry, looked up): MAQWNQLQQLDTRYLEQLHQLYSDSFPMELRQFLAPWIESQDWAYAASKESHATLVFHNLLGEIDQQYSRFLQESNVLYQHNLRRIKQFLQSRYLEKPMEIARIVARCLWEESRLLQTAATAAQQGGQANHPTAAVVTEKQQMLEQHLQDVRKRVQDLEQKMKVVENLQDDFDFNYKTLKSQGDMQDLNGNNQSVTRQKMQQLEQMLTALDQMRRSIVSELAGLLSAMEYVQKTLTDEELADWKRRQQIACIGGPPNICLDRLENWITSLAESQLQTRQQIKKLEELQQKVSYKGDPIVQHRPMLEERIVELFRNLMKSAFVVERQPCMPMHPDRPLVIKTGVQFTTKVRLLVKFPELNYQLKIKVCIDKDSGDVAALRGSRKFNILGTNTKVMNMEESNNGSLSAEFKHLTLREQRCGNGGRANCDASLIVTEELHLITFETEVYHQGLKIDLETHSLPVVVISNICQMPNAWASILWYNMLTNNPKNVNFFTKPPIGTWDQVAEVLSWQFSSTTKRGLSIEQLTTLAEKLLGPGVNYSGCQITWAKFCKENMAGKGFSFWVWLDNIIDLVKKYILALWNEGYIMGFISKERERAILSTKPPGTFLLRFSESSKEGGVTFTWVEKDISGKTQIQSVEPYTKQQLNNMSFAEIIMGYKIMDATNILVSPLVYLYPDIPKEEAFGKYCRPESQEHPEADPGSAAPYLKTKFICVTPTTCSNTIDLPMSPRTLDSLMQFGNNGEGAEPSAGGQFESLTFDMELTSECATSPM
Sequence of Nuclear factor NF-kappa-B p105 subunit (Homo sapiens) (P19838 whole entry, looked up): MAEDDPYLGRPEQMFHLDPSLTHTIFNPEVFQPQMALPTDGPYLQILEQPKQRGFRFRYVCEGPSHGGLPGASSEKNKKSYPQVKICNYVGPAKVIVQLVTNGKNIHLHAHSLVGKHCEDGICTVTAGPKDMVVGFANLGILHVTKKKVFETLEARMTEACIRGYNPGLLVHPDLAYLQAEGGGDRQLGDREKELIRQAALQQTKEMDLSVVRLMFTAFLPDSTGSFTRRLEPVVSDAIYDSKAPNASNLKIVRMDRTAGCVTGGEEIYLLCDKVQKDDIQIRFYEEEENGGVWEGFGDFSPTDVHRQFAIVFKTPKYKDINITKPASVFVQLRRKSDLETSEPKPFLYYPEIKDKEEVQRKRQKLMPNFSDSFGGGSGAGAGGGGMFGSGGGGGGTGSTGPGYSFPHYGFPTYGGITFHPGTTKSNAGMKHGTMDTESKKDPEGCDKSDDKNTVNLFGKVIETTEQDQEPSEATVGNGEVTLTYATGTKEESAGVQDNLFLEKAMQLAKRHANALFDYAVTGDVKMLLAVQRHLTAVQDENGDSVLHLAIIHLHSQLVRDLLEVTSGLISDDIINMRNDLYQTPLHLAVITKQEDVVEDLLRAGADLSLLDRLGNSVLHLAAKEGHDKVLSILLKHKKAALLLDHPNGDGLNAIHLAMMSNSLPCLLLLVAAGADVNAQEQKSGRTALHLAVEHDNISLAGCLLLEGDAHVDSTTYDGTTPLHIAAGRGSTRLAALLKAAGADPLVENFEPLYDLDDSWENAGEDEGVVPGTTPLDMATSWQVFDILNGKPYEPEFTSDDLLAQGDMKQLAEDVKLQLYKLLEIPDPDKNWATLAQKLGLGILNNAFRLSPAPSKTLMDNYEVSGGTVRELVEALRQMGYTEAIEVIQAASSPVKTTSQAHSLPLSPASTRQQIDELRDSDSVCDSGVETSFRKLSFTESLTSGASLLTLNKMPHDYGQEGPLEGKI

c1cc[n+]2c(c1)-c1cccc[n+]1CC2
inactive: all assays above
